SMILES strings stand for the structures. Out of some 370,000 compounds screened, about 3,300 (0.89%) were called active.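 Rule for the calls: active = activation above the mean of all tested compounds plus 3 SD, computed per campaign excluding outliers beyond control limits (cut at about 13% in these data); inactive = the rest.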 The sample as a whole holds a higher share of actives than the screen did.

The assay deals with Kallikrein-7 (Homo sapiens) (UniProt P49862). Nature of the assay: activation of human kallikrein-7 proenzyme – biochemical, fluorescence intensity, primary screen (AID 652039). To be noted: purified proKLK7, EDANS-DABCYL substrate fluorescence; at 7 µM; hits give high values; 100% is mature enzyme control, 0% vehicle.
Chain of Kallikrein-7 (Homo sapiens) (P49862 whole entry, looked up): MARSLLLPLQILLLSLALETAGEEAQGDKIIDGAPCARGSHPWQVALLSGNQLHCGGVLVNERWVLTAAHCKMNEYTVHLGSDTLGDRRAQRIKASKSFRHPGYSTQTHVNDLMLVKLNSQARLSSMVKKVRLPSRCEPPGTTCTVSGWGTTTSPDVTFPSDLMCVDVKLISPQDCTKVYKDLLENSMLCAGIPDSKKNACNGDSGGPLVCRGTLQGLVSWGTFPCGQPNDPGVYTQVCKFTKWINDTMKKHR
As to `CCOc1ccc(N(CC(=O)Nc2c(C)n(C)n(-c3ccccc3)c2=O)S(=O)(=O)c2ccc(Cl)s2)cc1`, the activation is -0.38% (inactive).
For `Cc1cccn2c(=O)c3cc(C#N)c(=NC(=O)c4cccnc4)n(CC4CCCO4)c3nc12` (configuration not stated) the value was 17.3% (active); for `CN(c1ccc2nc3ccccc3c(=O)n2n1)C1CCCCC1`, 0.7% (inactive); for `Cc1ccc(NS(=O)(=O)c2ccc3c(c2)NC(=O)CO3)cc1`, -0.54% (inactive).
Take `Cc1ccc(-n2c(=O)c(C#N)cc3c(=O)n4ccccc4nc32)cc1C`: the activation was 2.54% (inactive).
For the compound `Cc1cccn2c(=O)c3cc(C#N)c(=O)n(CCCN4CCOCC4)c3nc12`, the activation is 39.9% (active).
For `CCOCCCNC(=O)c1cn(CC(C)C)c(=O)c2c1c1ccccc1n2C`, the activation is -1.85% (inactive).
Under `CCCc1cc(=O)oc2c(C)c(OCC(=O)Nc3ccccn3)ccc12` stands -0.69% (inactive); under `CCN(CC(=O)Nc1c(F)cccc1F)C(=O)c1ccc(-c2ccccc2)cc1`, 0.37% (inactive); under `CCOC(=O)c1cc2c(=O)n3ccccc3nc2n(CC(C)C)c1=NC(=O)c1c(-c2c(F)cccc2Cl)noc1C`, 0.37% (inactive).
Consider `c1ccc(-c2cn3cccnc3n2)cc1`, for which the activation is 32.3% (active).
For `COc1cc2c(cc1OC)C(Nc1ccc(S(N)(=O)=O)cc1)=NC(C)(C)C2` the value was 0.68% (inactive); for `COc1ccc(-c2ccnc(SCC(=O)N3CCOCC3)n2)cc1`, 0.01% (inactive).
Under `O=C(NCc1cccs1)C1CCN(S(=O)(=O)c2ccccc2[N+](=O)[O-])CC1` stands 0.23% (inactive); under `O=C(/C=C/[C@H]1O[C@@H](n2cnc3c(NC(=O)c4ccccc4)ncnc32)[C@H](O)[C@@H]1O)NCc1ccccc1`, 0.53% (inactive); under `COc1cccc(CSc2nnc(-c3cccnc3)n2Cc2ccccc2)c1`, -0.18% (inactive).
`COc1ccccc1C(=O)CSc1nnc(-c2ccccn2)n1-c1ccccc1`: the activation is 0.13% (inactive).
In the case of `CC[C@@H](CCC(=O)N(c1ccccc1)c1ccccc1)C1CC1`, the activation was 0.23% (inactive).
For `Cc1ccc(OCC(=O)Nc2ccc3oc(=O)ccc3c2)cc1C` the value was 0.37% (inactive); for `COc1cc(/C=C/C(=O)Nc2ccc(OC)c(S(=O)(=O)N3CCOCC3)c2)ccc1OCC#N`, 40.2% (active); for `Cc1ccc(S(=O)(=O)c2cc3c(=O)n4cccc(C)c4nc3n(CCc3ccccc3)c2=N)cc1C`, 0.37% (inactive).
For `Clc1cccc(Cl)c1OCCOCCNCc1ccccc1` the value was -0.51% (inactive).

For the origin of these results see PubChem BioAssay AID652039 (The Scripps Research Institute Molecular Screening Center, 2013).
